# Assay results from PubChem BioAssay.
# Tests used:
# [1] = system: Human papillomavirus type 1a protein E7 (residues 44-93); assay: small molecules binding HPV E7 44-93 – biochemical, small-molecule microarray, residues 44-93, 635 nm fluorescence, primary screen (AID 1108); details: fluorescence 635 nm, higher = more signal;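 also: E7 fragment applied at 1 µg/mL in TBST for 1 h at 4 C; score combines spot fluorescence with its signal to noise ratio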
# [2] = hepatitis C replication reporter changes, two-sided – Huh7 cells, luciferase reporter, HCV replication inhibitor project, primary screen (AID 1109); details: Huh7 HCV replicon luciferase reporter, 48 h; higher = more signal;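 also: huh7 hepatoma cells harbouring a luciferase neomycin HCV replicon reporter; luciferase luminescence as measure of HCV replicon replication; test concentration not given here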
# [3] = target: Left-right determination factor 2 (Homo sapiens) (UniProt O00292); assay: small molecules binding LEFTY2 protein – biochemical, small-molecule microarray, 635 nm fluorescence scan, primary screen (AID 1110); details: higher = more signal
# Left-right determination factor 2 (Homo sapiens), sequence (O00292 whole entry, looked up): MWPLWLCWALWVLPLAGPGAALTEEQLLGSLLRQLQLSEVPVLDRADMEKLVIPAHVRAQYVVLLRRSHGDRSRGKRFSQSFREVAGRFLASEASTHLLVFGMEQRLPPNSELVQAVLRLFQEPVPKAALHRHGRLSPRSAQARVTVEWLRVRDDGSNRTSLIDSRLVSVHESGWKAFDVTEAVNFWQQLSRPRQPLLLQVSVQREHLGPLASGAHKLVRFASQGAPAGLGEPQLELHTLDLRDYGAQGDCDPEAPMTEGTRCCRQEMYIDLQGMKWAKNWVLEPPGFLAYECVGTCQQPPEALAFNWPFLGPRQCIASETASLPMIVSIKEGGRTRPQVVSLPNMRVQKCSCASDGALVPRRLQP
# [4] = target: Calmodulin-1 (Homo sapiens) (UniProt P0DP23); assay: small molecules binding calmodulin-1 with EGTA – biochemical, small-molecule microarray, Cy5-labelled CALM1, profiling panel (AID 1111); details: Cy5-CALM1 binding fluorescence, higher = more signal;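 also: labelled calmodulin applied in Tris saline Tween buffer holding calcium plus EGTA and DTT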
# [5] = target: Calmodulin-1 (Homo sapiens) (UniProt P0DP23); assay: small molecules binding Ca-loaded calmodulin-1 – biochemical, small-molecule microarray, Cy5-labelled CALM1, plus calcium, artefact control for SMM control-protein annotation, profiling panel (AID 1112); details: Cy5-CALM1 binding fluorescence, higher = more signal;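 also: score merges spot fluorescence with signal to noise from triplicate slides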
# [6] = probe aWnt5a binding to arrayed compounds – biochemical, biotinylated probe, 635/667 nm fluorescence, primary screen (AID 1113); details: small-molecule microarray, higher = more signal;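 also: score merges 667 nm fluorescence intensity with signal-to-noise per printed feature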
# [7] = probe aShh binding to arrayed compounds – biochemical, biotinylated probe, 635/667 nm fluorescence, primary screen (AID 1114); details: small-molecule microarray, higher = more signal;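 also: probe is biotin-labelled aShh protein from a stem cell growth factor screen; measures binding of labelled protein to compounds printed on the slide; score merges feature fluorescence at 667 nm with signal-to-noise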
# [8] = probe aNog binding to arrayed compounds – biochemical, biotinylated probe, 635/667 nm fluorescence, primary screen (AID 1115); details: small-molecule microarray, higher = more signal;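 also: probe is biotinylated aNog protein used at 0.15 µg/mL for 1 h at 4 C; z-score combines 667 nm fluorescence of each spot with its signal to noise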
# [9] = target: Torsin-1A-interacting protein 1 (Homo sapiens) (UniProt Q5JTV8); assay: compound microarray binding of lysate hLAP1 – cell lysate, small-molecule microarray, COS7 lysate, 635/667 nm fluorescence, primary screen (AID 1116); details: 635 nm fluorescence, higher = more signal
# Torsin-1A-interacting protein 1 (Homo sapiens), sequence (Q5JTV8 whole entry, looked up): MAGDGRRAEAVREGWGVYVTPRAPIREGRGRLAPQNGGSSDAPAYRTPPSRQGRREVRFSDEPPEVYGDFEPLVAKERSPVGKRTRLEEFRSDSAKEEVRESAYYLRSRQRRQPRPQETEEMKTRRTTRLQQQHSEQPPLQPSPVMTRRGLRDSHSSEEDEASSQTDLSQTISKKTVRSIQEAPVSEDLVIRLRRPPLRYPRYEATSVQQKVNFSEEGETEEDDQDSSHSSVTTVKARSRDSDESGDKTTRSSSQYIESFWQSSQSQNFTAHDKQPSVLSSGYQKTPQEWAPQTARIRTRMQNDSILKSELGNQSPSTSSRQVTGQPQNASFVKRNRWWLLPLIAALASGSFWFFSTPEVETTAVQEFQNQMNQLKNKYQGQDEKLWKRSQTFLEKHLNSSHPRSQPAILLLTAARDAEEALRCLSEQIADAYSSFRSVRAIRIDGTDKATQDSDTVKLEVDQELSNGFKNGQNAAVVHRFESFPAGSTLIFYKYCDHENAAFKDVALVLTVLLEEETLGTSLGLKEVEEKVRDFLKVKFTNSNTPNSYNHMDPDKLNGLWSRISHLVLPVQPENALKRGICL
# [10] = target: Alpha-bungarotoxin (Bungarus multicinctus) (UniProt P60615); assay: compounds binding labelled alpha-BTX control protein – biochemical, small-molecule microarray, Alexa647 label, 635/667 nm fluorescence, artefact control for SMM control protein annotation, profiling panel (AID 1117); details: alpha-BTX-A647 binding fluorescence, higher = more signal
# Alpha-bungarotoxin (Bungarus multicinctus), sequence (P60615 whole entry, looked up): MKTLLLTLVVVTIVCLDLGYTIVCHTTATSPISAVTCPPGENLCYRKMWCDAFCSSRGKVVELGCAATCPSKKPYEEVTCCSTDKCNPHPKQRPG
SMILES,composite z-score [1],z-score [2],composite z-score [3],composite z-score [4],composite z-score [5],composite z-score [6],composite z-score [7],composite z-score [8],composite z-score [9],composite z-score [10]
COc1cc2c(cc1O)C(C1CC1)N(Cc1cc3c(cc1Br)OCO3)CC2 (stereo not given),0.0206,-3.51,-1.25,-0.515,-0.58,-0.124,-0.134,-0.33,-0.447,-0.745
Cc1ccc(C(C)CC(O)C2C=CC3C(=O)N(C)C(=O)C3N2NC(=O)OC(C)(C)C)o1 (stereo not given),0.598,0.255,1.19,1.73,0.0152,0.246,0.424,0.226,1.27,1.73
COc1ccc(C(O)C2C=CC3C(=O)NC(=O)C3N2Nc2ccccn2)cc1 (stereo not given),-1.08,0.824,0.494,-1.3,-0.498,0.0158,-0.106,0.0861,0.658,-0.0568
CN(C)CCCNC(=O)[C@@]1(c2ccc([N+](=O)[O-])cc2)CC(=O)N(C2CCCCC2)[C@@H]1c1ccc(CO)cc1I,1.41,-3.46,-0.104,-0.0828,-0.245,-0.0721,-0.147,-0.606,0.46,1.03
CO[C@H]1O[C@H](CO)[C@@H](OC(=O)Nc2ccc(Br)cc2)[C@H](OC(=O)c2cc3ccccc3[nH]2)[C@H]1OC(=O)c1cc2ccccc2[nH]1,0.823,-3.51,-0.132,1.87,0.14,0.0775,-0.262,0.121,0.926,0.353
C=CCOC(=O)[C@H]1[C@@H]2C(=O)O[C@@H](c3ccccc3)[C@@H](c3ccccc3)N2[C@@H](c2ccc(OCCOC(=O)[C@H]3C[C@H]4C(=O)N5CCC[C@H]5C(=O)N4[C@H]3c3ccc(O)cc3)cc2)[C@]12C(=O)Nc1ccccc12,1.45,-1.93,1.42,0.959,-0.0987,0.0354,0.147,-0.21,1.5,0.588
O=C(NCC(F)(F)F)[C@@H]1c2ccccc2C(=O)N(C2CCCCC2)[C@H]1c1ccc(CO)cc1,0.268,-1.7,-0.382,0.218,-0.403,-0.172,-0.138,-0.342,-0.257,1.43
C=C(CCCC)C(=O)CC[C@H](OC(=O)c1cccnc1)c1ccccc1OCCO,-0.935,-2.46,-0.154,-0.398,-0.95,-0.0758,-0.102,-0.136,-0.0529,-0.0583
Cc1ccc(S[C@]2(C(=O)NC3CC3)CC(=O)N(C3Cc4ccccc4C3)[C@@H]2c2ccc(CO)cc2)cc1,1.27,-1.08,-1.7,-0.0137,0.0662,-0.258,-0.154,0.354,0.439,-0.441
COc1ccc([C@H]2C[C@H]3C(Br)=C[C@@H]2C(=O)[C@]32CO2)cc1,-0.693,-2.46,0.446,-0.0833,-0.798,0.0136,-0.138,-0.158,0.252,0.29
COc1ccc([Si](C)(C)[C@H]2[C@H](CCO)O[C@@]3(C(=O)N(C)c4c(Br)cc(C)cc43)[C@@H]2C)cc1,-0.122,-5.23,0.304,0.388,0.204,-0.0944,-0.138,0.474,0.269,0.541
CCCC[C@@H]1C[C@H]1[C@@H](NC(=O)c1ccco1)c1ccc(Cl)cc1,1.28,-2.37,0.232,1.68,1.1,-0.0125,0.336,0.314,1.4,1.33
